Reference: the supplement of paper PMC11417369
± gives the standard deviation of the averaged measurements. Whole data set: some 25,000 sequences, median “ln(normalized median fluorescence intensity)” near 10, cut for the highest 2% near 12. This is one part of a sample in which the highest values are shown more often than they occur.

What follows are sequences tested on PfAP2-G AP2 domain (GST-tagged) (assay: gcPBM binding intensity (ln(normalized median fluorescence intensity)); higher = stronger DNA binding).
Method in brief: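 An Agilent 4 × 180k array carrying primer-extended double-stranded 36-bp intergenic genomic probes and negative controls received GST-tagged P. falciparum DNA-binding domains expressed in E. coli, about 25 μg on average, for 1 h. The binding buffer contained 1× PBS, 1% milk, 0.2 mg/ml BSA, 0.5% salmon testes DNA and 0.03% Triton X-100. Binding intensity is the top Masliner-normalised natural-log median intensity across replicate spots of either probe orientation, read after Alexa488 anti-GST antibody staining and a 488 nm scan.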

Sequence	gcPBM binding intensity (ln)
ATAATTATATATTTATGTACGCATAAATATTTATAT [XGTACX_site5765]	11.5 ± 1.2
AAATTAAATAAATTTACACACTAAAAATTACAGATA [CACACA_site4722]	9.88 ± 0.028
AACGATATAGGTACTACACACATTATGTCATCCTAT [CACACA_site7205]	11.2 ± 0.77
TCTTATTTTTTTATATATACAAAGTTTTATATATAT [GTGCAC_negctrl_site314]	9.915 ± 0.049
CCATATATTTGGTATAGTACTTTTTATTTTATTTCA [XGTACX_site8933]	11.1 ± 0.5
TATACGCATATTTTTACACACATATTTTTTCATATA [CACACA_site2546]	10.02 ± 0.049
TTATATTTTATTATGTGTACGTATATAATATAATAT [XGTACX_site6230]	11.6 ± 0.97
AAAAAAAAAAAAAAAAGTACATATATATATAATTAT [XGTACX_site7836]	11.7 ± 0.89
TTGCCCATTTCATTAACACACAAATGTTTATATTCT [CACACA_site4569]	10.17 ± 0.071
AAAAAAAAATTGTGTACACATAATTATATCATATGT [CACACA_site4500]	11.7 ± 0.89
TACAAATTTATATAAAGTACAAAAAATAATAAAAAT [XGTACX_site7355]	11.1 ± 0.57
TTTGTATAATACATGTGTACGTATTTTTATATAAAT [XGTACX_site8656]	11.6 ± 0.95
GAAATGTGTAGACACGCACACACAAAAAAATATATA [CACACA_site2912]	10.2 ± 0.34
AAATAAAAAAGTAGTACACACTTCACGATATTTTTT [CACACA_site6015]	11.6 ± 1
ATAAAATAAATATAACCACACACGAAAGAGAGAGAA [CACACA_site9075]	10.09 ± 0.057
TATTCGTGCAATAGTAGTACACTTAAAAATTATTCA [XGTACX_site269]	11.6 ± 1.1
AATTTTCATTTTAGAAGTACACACAAAAAATAAAAT [XGTACX_site4426]	11.7 ± 1.1
TTTTTTGAAAATAAAAGTACAAATTTTATATTTAAA [XGTACX_site2758]	11 ± 0.88
AAATTAAAATAAAATAGTACATATATTTATATTTTT [XGTACX_site1687]	11.1 ± 0.69
AAATTAATAAATATTTTTATAAATTATAATATTAAT [GTGCAC_negctrl_site533]	9.37 ± 0.16
TCCTCTTTTATTTTTACACACGCGTAAACATATATA [CACACA_site667]	10.5 ± 0.4
TTACTTAAGAAACACACACACAAAAAAAAAAAAAAA [CACACA_site946]	9.91 ± 0.54
ATTTATATATAATATACACACATATAATCCACATAT [CACACA_site699]	10.15 ± 0.035

Sequence	gcPBM binding intensity (ln)
AATAAAAATAGGAAATGTACACATATATATATATAT [XGTACX_site1853]	11.2 ± 0.59
TTTTTTATTACTTTGTGTACTTACACAGAACCTTAT [XGTACX_site6038]	11.5 ± 0.88
TTATATTTAGTATATGCACACTTTATGTTTGTTATT [CACACA_site5163]	9.955 ± 0.035
TAAAAAAAAATAAAAAGTACATATATATATATATAT [XGTACX_site1155]	11.1 ± 0.86
GTAATATTATATAGTTGTACTTTTTTTTTATTATAT [XGTACX_site483]	11.5 ± 1
TAATTTAAAAATATAAATGTTTCACTTATATATTTT [TGCATGCA_negctrl_site399]	9.41 ± 0.27
AAAAAAAAAAAGAAGGGTACATATTATATATAATAT [XGTACX_site6204]	11.2 ± 0.76
AAATAATTTATAAATAAATACATTGTTACTTTTTCT [GTGCAC_negctrl_site639]	9.62 ± 0.29
AATATATATGAAAAAAGTACTCAAGGAATAAAAAAA [XGTACX_site7720]	11.3 ± 0.67
CGAAACCATATGTACACACACATATATAAATATGTA [CACACA_site7082]	11.3 ± 0.88
TGTTTACACTTTTTTTGTACACATAATTTTATTTGA [XGTACX_site3760]	11.3 ± 0.81
ACCATACATACATACACACACACACGCATATTTATA [CACACA_site7386]	10.4 ± 0.28
TATATATATTATATATGTACATATATTTTTTTTTTT [XGTACX_site127]	11.2 ± 0.81
AAAAAAAAAAAATGAGCACACATAAATAAAAACAAA [CACACA_site8447]	10.2 ± 0.12
TTTTTTTTTTTTGGTAGTACATAAATATTTTATGGA [XGTACX_site6851]	12 ± 1.7
TATTCCCCCCAACACACACACACACCGACATACCAC [CACACA_site8723]	11.8 ± 1.1
AAATAATATATATACACACACACATATATATATACA [CACACA_site554]	10.03 ± 0.028
TAAAAATATAAATTTTGTACGTAAAAAATGGTTCTT [XGTACX_site1506]	11.5 ± 0.93
TTTAAAAATTAATTCTGTACACATTTTTATTTTATT [XGTACX_site8]	11.5 ± 0.8
ATCTCTTAAATTTTACGTACTTATTTTATCTTCTTA [XGTACX_site8877]	11.2 ± 0.67
AATGCTATCTTCTTATTTTTCATACACAACATGAAC [CACACA_negctrl_site1809]	10.2 ± 0.11
ATATATATATATATGTGTACACAAAAAATATTATAT [XGTACX_site5741]	11.6 ± 0.83
ATATGTATTAAGTGTACACATATAATGGGTTTTCTT [CACACA_site5328]	11.6 ± 0.73

Sequence	gcPBM binding intensity (ln)
ATAAAATAAAAAAGTAGTACACACTTCACGATATTT [XGTACX_site8289]	11.5 ± 0.84
GTAAATACACATATGTGTACATATATATATATATAT [XGTACX_site3696]	11.5 ± 0.86
TTTTGATCATCCAAAATATCTTCATCTGAACTACTA [CACACA_negctrl_site939]	9.84 ± 0.042
TTTTACAAATGTTTTACACACACATAATTGTATCAA [CACACA_site4166]	10.1 ± 0.13
AATTATTCTATATATTGTACATGTTTGTTTTTTTTT [XGTACX_site3130]	10.9 ± 0.42
AATAATCATTTTCATAGTACGTATGATTAGAAAAAA [XGTACX_site2589]	11 ± 0.66
ATATATTATTATAACTGTACTTTTTTTGTGGTTAAT [XGTACX_site8266]	11.5 ± 0.83
TATATATATATATATACACACATTTTTAATGATAAA [CACACA_site2695]	10.1 ± 0.37
AATTTCATTTTTAGAAGTACATTTATATTAAAAATC [XGTACX_site2888]	11.2 ± 0.95
TATAATGAACATATGTGTACATATATTTTTTAAATT [XGTACX_site8736]	11.4 ± 0.72
AAAAGTGTATGTAGGTGTACTTTTTATTTCTTCTTT [XGTACX_site8819]	11.6 ± 0.98
ATATATATATAATTTGTACACACAAATATGCATATA [CACACA_site9136]	11.3 ± 0.88
ATATATTAAAACCTAGTGCATTTGTACATATTTCAA	11 ± 0.52
TCTTTTTAATTTATATGTACTTATATTAATTATAAG [XGTACX_site7524]	11.4 ± 0.97
TTTGTCATTTTATTATGTACTCAGCATATAGGGGGG [XGTACX_site505]	11.7 ± 0.66
TTTATTTTTAAAGGCACACACATTTTTATTTTTAAA [CACACA_site2021]	10.1 ± 0.19
TAAGAAATAAATAGTACACACATAGACACCCACCGA [CACACA_site1516]	11.5 ± 0.93
GTAGGTGTTTTTGGTTGTACATATAAATATATATAC [XGTACX_site3380]	11.3 ± 0.8
TACATATTTTTTATGTGTACATATTTTTTATGTGTG [XGTACX_site444]	11.5 ± 0.68
TATAAGCTAAGTTGTTGTACAAAAAGGAAAAGTATA [XGTACX_site3741]	11.1 ± 0.59
ATGAATATAAAATATACACACTTATATATCGAATGA [CACACA_site6240]	9.79 ± 0.13
TATATTTATTTTCTGTGTACACATATGTTGTGTATT [XGTACX_site7640]	11.6 ± 1
TTCAATATACATATGTGTACTAAAATAAATAGAAAA [XGTACX_site5708]	11.3 ± 0.83

Sequence	gcPBM binding intensity (ln)
TAAATAGATGTTTTATGTACGTATAAATAAAAAAAA [XGTACX_site3412]	11.7 ± 0.88
ATAAGTAATATAATATGTACATATATATATATATAT [XGTACX_site3818]	11.2 ± 0.5
TTTTAATGTACCAGTGTGCACCTTGCGTACATATTA [GTGCAC_site9957]	11.6 ± 0.97
TATATATTATATATATGTACATAATTCCATGTTTAG [XGTACX_site3943]	11.2 ± 0.81
AAAAAAAAAGGTACTACACACTATTCTCAATAGAAA [CACACA_site6193]	11.1 ± 0.86
AATAAATATAGGTACACACACAAATATGTACATATC [CACACA_site6976]	11.7 ± 0.92
GAAAAGTAGACAATATGTACATATAGTATTTATAAA [XGTACX_site878]	11.1 ± 0.69
TTCATTAATGTGTAATGTACTTGTAATATGGGATTA [XGTACX_site3903]	11.1 ± 0.82
TATCCTAACTTTAGATGTACACAAATAAAAAAAAAA [XGTACX_site4491]	11.7 ± 0.91
AAAAAAAAAAAAAAAACACACATATATGTATATATA [CACACA_site3276]	10 ± 0.27
AAATAAGAAAAAGCGCGTACACATAACATTTTTATA [XGTACX_site8807]	11.7 ± 0.93
TTTGACAAATTATTGTGTACACAATATTATTATATA [XGTACX_site8320]	11.7 ± 1
AAGGAGCCTATGAACACACACATGTACAGATATTAA [CACACA_site6107]	11.1 ± 0.52
GAAAATTTTTGGTGTACACAAAAAAATCCAAAAAAA [CACACA_site5042]	11.7 ± 0.87
ACGTATCAATTTATTGGTACACATAAATATATATAT [XGTACX_site5556]	11.3 ± 0.92
TGGAAATTCTCAGGAGTGCATATTTGCAGTTTACGT [GTGCAC_site9768]	10.3 ± 0.25
AGGCACAAAATTAAATGTACATATATATATATATAT [XGTACX_site3323]	11 ± 0.6
TTTTTTTTTTTATGTGCACACAAAAGATGCTTATAT [CACACA_site2347]	10.6 ± 0.53
TTTTTAATTTTTTTTAAACACACACCGTACATTCAA [CACACA_site7925]	10.8 ± 0.61
TATATATATATATTATGTACTCATTTATTATCTTTT [XGTACX_site8051]	11.4 ± 1.1
